High-throughput results: PubChem BioAssay, Broad Institute
The sample as a whole holds a higher share of hits than the screen did.
Tg IFNy HTS – blocks Toxoplasma gondii growth in the presence of IFN-gamma; 3.8% of 69,000 active; activity change, negative = inhibition, % (test concentration not listed); Toxoplasma gondii growth in IFN-gamma-treated host cells; hits give low values; AID 1259416; in the data active means activity change below about -70%, passing the limit was not always enough;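 further: host cells are HeLa cells infected with Toxoplasma gondii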
Large screens that a line does not name were inactive; ! = not active in a repeat.

CSc1ssc(=Nc2ccc(F)c(F)c2)c1-c1ccccc1	Tg IFNy HTS -71
Cc1ccc(-c2nnc(-c3nc(Nc4ccc5c(c4)OCCO5)c4ccccc4n3)o2)cc1	none
Cc1cc(C(=O)CSc2nnc(CN3CCOCC3)n2C)c(C)n1-c1ccc(F)cc1	none
Cc1nnn2c1COC(CNC(=O)c1cccn1C)C2 (configuration not stated)	none
CN1C(=O)C2(NCCc3c2[nH]c2ccc(Cl)cc32)c2cc(Br)ccc21 (configuration not stated)	none
O=C(Nc1ccc(Oc2c(F)c(F)c(F)c(F)c2F)cc1)OC1CCN2Cc3ccccc3N=C12 (configuration not stated)	Tg IFNy HTS -99
CC(C)(C)C#CC(O)(C#CC(C)(C)C)C#CC(C)(C)C	none
COc1cccc(-c2nc(CSc3nc4c(=O)[nH]cnc4n3-c3ccccc3)c(C)o2)c1OC	none
Cc1oc(-c2ccc(C(=O)N3CCCCCC3)cc2)nc1CN1CCc2ccccc21	Tg IFNy HTS -101
Cc1cc(Cl)ccc1NC(=O)Cn1ncc2c(N3CCOCC3)ncnc21	none
COc1cc(C(=O)Oc2ccc(C3CCCCC3)cc2)cc(OC)c1OC	Tg IFNy HTS -94
CN(C)C(=O)C1(C)CN(Cc2nc3ccccc3n2C)CCO1 (configuration not stated)	none
CS(=O)(=O)N1CC2(CCOCC2)c2cc(NC(=O)c3ccco3)ccc21	none
COc1ccc2c3c([nH]c2c1)[C@H](CO)NCC31CN(Cc2cc(F)ccc2F)C1	none
COCC1(c2nc(CN3CCN(C)CC3)no2)CCC1	none
CCOc1ccc(-c2nc(Cn3nnc(C(=O)Nc4ccccc4)c3C)c(C)o2)cc1	none
CCOc1ccc(C(=O)NCCc2sc(-c3ccc(F)cc3)nc2C)cc1OCC	none
CSc1nc(-c2cccs2)cc(C(F)(F)F)c1C#N	none
Cn1nccc1C(=O)N1CC[C@@H](c2ccc3ccccc3c2)[C@H](O)C1	none
CCOc1c2ccccc2nc2ccccc12	Tg IFNy HTS -123
Cc1cc(C#N)c2c(c1)CCCCCCCCCC2	none
CN(C)c1ncc2c(n1)[C@H]1CN(Cc3ccccc3F)C[C@@H]1S(=O)(=O)C2	Tg IFNy HTS -102.7
N=C(N)c1ccc(N=NNc2ccc(C(=N)N)cc2)cc1	none
COc1cccc(-c2nc(Cn3nnc(C(=O)Nc4cccc(Cl)c4C)c3C)c(C)o2)c1OC	none
OC[C@@H]1Nc2ccc(-c3cccc(F)c3)cc2[C@H]2[C@@H]1CCN2Cc1ccc(F)cc1	none
Cc1cc(-c2onc(C)c2C(=O)Oc2ccc(Cl)cc2)no1	none
O=CNC1CCCc2c1[nH]c1ccc(Cl)cc21 (configuration not stated)	Tg IFNy HTS -81
Cc1ccc(C(C(=O)NCc2ccc(S(N)(=O)=O)cc2)N(C)C)cc1 (configuration not stated)	none
CCCc1nnc(NC(=O)C2CC(=O)N(CCc3c[nH]c4ccc(Cl)cc34)C2)s1 (configuration not stated)	Tg IFNy HTS -91
COc1ccc(CC(=O)N2CCC3(CC2)CN(c2ncccn2)CC32CCN(C)C2=O)cc1 (configuration not stated)	none
C=CCN1C[C@H]2CN(Cc3ccc4c(c3)OCO4)CCC[C@@]2(C(=O)O)C1	none
CCOC(=O)c1nc(N(CC)c2ccc(CC)cc2)c2ccccc2n1	none
COc1ccc(/C=C/C(=O)N2CCCC(c3nc(C)ncc3Cc3ccccc3)C2)cc1 (configuration not stated)	none
CC(=O)N1CCOCC12CCN(Cc1csc(C)n1)CC2	none
COc1ccc2c3c(n(C)c2c1)[C@@H](CO)NCC31CCN(S(=O)(=O)c2cccc(C)c2)CC1	none
CN(C)C(=O)N1Cc2nnn(C)c2C(COCC2CC2)C1 (configuration not stated)	none
O=C1NCC2(CCCN(C(=O)c3ccc4c(c3)CCCO4)CC2)O1 (configuration not stated)	none
CO[C@@H](CN(C)S(=O)(=O)c1cccc(Cl)c1)[C@H](C)CN(C(=O)Nc1ccccc1F)[C@@H](C)CO	none
CC(C)c1ccc(NC(=O)Cn2c(=O)ccc3cc(S(=O)(=O)N4CCCC4)ccc32)cc1	Tg IFNy HTS -78.2
O=C(CC1COCCN1)N1CCN(C(=O)c2ccco2)CC1 (configuration not stated)	none
CCCN(CCC)C(=O)c1cc2cccnc2n(Cc2ccccc2)c1=O	none
Brc1cccc(Nc2ncnc3cc4nc[nH]c4cc23)c1	none
O=C(NCCCc1ccccn1)c1ccc(-c2cccc3ccnn23)nc1	none
CCC(=O)N1CCCC(C2C(=O)Nc3ccccc32)C1 (configuration not stated)	none
CO[C@@H]1CN(C)C(=O)c2cc(NC(=O)c3nc4ccccc4s3)ccc2OC[C@H](C)NC[C@H]1C	Tg IFNy HTS -92
CC(C)NCCN(C(C)C)S(=O)(=O)c1ccc(Cl)cc1Cl	none
COc1ccc2c3c([nH]c2c1)[C@@H](CO)N(Cc1ccccc1OC)CC31CN(C(C)=O)C1	none
COc1ccc(N2CCN(C(=O)c3nc(-c4cccc(F)c4)n4c3CCCCC4)CC2)cc1	none
Cc1noc(C)c1C1CCCN1C(=O)Cn1nc(C(F)(F)F)cc1C (configuration not stated)	none
Cc1ccc(-c2nc(CSc3nc4c(=O)[nH]cnc4n3-c3ccc(C)cc3)c(C)o2)cc1	Tg IFNy HTS -94.9
O=C(Cn1ncc2ccccc2c1=O)Nc1ccc2c(c1)CN(Cc1ccccc1)C2	none
COC(=O)c1ccc(S(=O)(=O)NCc2csc3ccc(Cl)cc23)n1C	none
O=C(c1ccc2ncnc(N3CCCC3)c2c1)N1CCCC1	none
Cc1ccc(NC(=O)C2CCCCC2C(=O)O)cc1Cl (configuration not stated)	none
